The supplement of paper PMC12494721
Structures can show the parent of a compound that is named as a salt.

Tests used:
Conditions in all cases: incubation time: 27 h, anaerobic, 37 °C;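 for the amine columns active = adjusted P below 0.05 in both replicates with a change the same way and a mean fold change under 0.8 or over 1.25; inactive = the rest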
[1] = tested on: Clostridium sporogenes DSM 1664; experiment: growth (OD595) fold change vs plate DMSO controls (fold change (ratio)); higher = more growth
Method in brief: (§1)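 The measure reported is growth, taken as fold change against the median of DMSO controls on the same plate. Anaerobic mGAM cultures in 96-well plates (27 h, 37 °C) were read at 595 nm, blank-subtracted, corrected for compound background using 20 µM compound solutions in water, and multiplied by a calibration factor of 5 to give OD. Any fold change above 1.5 became NA, and 2 biological replicates were averaged.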

[2] = tested on: Escherichia coli IAI1; experiment: as above
Method in brief: as §1

[3] = tested on: Klebsiella aerogenes DSM 30053; experiment: as above
Method in brief: as §1

[4] = tested on: Ruminococcus gnavus DSM 108212; experiment: as above
Method in brief: as §1

[5] = tested on: Klebsiella aerogenes DSM 30053; experiment: fold change of Histamine concentration vs plate DMSO controls (fold change (ratio)); higher = more amine produced, active = hit call of the paper (significant change in both replicates, either direction)
Method in brief: (§2)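 Anaerobic mGAM cultures of four gut bacterial strains were grown at 37 °C for 27 h in 80 µL wells, starting at OD 0.1 before 1:1 dilution. Compounds were at 20 µM final (sweeteners 50 µM). Whole cultures were extracted with cold acetonitrile/methanol containing 0.1% formic acid and centrifuged. Amines were quantified by LC–triple-quadrupole MS (dynamic MRM) against external calibration curves and drift-corrected within batch. Each value is the fold change versus plate DMSO controls, averaged over 2 biological replicates.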

[6] = tested on: Clostridium sporogenes DSM 1664; experiment: fold change of Tryptamine concentration vs plate DMSO controls (fold change (ratio)); higher = more amine produced, active = hit call of the paper (significant change in both replicates, either direction)
Method in brief: as §2

[7] = tested on: Ruminococcus gnavus DSM 108212; experiment: as above
Method in brief: as §2

[8] = tested on: Escherichia coli IAI1; experiment: fold change of Putrescine concentration vs plate DMSO controls (fold change (ratio)); higher = more amine produced, active = hit call of the paper (significant change in both replicates, either direction)
Method in brief: as §2

[9] = tested on: Klebsiella aerogenes DSM 30053; experiment: as above
Method in brief: as §2

[10] = tested on: Escherichia coli IAI1; experiment: fold change of Cadaverine concentration vs plate DMSO controls (fold change (ratio)); higher = more amine produced, active = hit call of the paper (significant change in both replicates, either direction)
Method in brief: as §2

[11] = tested on: Klebsiella aerogenes DSM 30053; experiment: as above
Method in brief: as §2

[12] = tested on: Ruminococcus gnavus DSM 108212; experiment: fold change of 2-Phenylethylamine concentration vs plate DMSO controls (fold change (ratio)); higher = more amine produced, active = hit call of the paper (significant change in both replicates, either direction)
Method in brief: as §2

Row | Structure (SMILES) | growth [1] | growth [2] | growth [3] | growth [4] | fold change of Histamine concentration [5] | fold change of Tryptamine concentration [6] | fold change of Tryptamine concentration [7] | fold change of Putrescine concentration [8] | fold change of Putrescine concentration [9] | fold change of Cadaverine concentration [10] | fold change of Cadaverine concentration [11] | fold change of 2-Phenylethylamine concentration [12]
1 | COc1ncnc(NS(=O)(=O)c2ccc(N)cc2)c1OC [Sulfadoxine] (20 µM) | 1 | 1.01 | 1.04 | 1.19 | 1.02 (inactive) | 0.997 (inactive) | 0.985 (inactive) | 1.01 (inactive) | 0.997 (inactive) | 1 (inactive) | 1.01 (inactive) | 0.968 (inactive)
2 | Cc1c(Cl)cccc1Nc1ncccc1C(=O)O [Clonixin lysinate] (20 µM) | 1.13 | 1.07 | 1.02 | 1.43 | 1.01 (inactive) | 0.959 (inactive) | 1.01 (inactive) | 1.1 (inactive) | 1.03 (inactive) | 0.96 (inactive) | 1.04 (inactive) | 1.01 (inactive)
3 | C=CCOc1ccccc1OCC(O)CNC(C)C (stereo not given) [Oxprenolol hydrochloride] (20 µM) | 0.929 | 0.97 | 0.986 | 0.945 | 1.02 (inactive) | 1.08 (inactive) | 1.05 (inactive) | 1.01 (inactive) | 1 (inactive) | 1.02 (inactive) | 0.988 (inactive) | 1.04 (inactive)
4 | O=C(NCC1CCCCN1)c1cc(OCC(F)(F)F)ccc1OCC(F)(F)F (stereo not given) [Flecainide acetate] (20 µM) | 0.94 | 0.991 | 1.01 | 0.997 | 1 (inactive) | 0.99 (inactive) | 1.03 (inactive) | 0.98 (inactive) | 0.976 (inactive) | 0.987 (inactive) | 0.989 (inactive) | 1.06 (inactive)
5 | O=C1CN(/N=C/c2ccc(-c3ccc([N+](=O)[O-])cc3)o2)C(=O)N1 [Dantrolene sodium salt] (20 µM) | 1.04 | 0.986 | 0.993 | 0.79 | 0.984 (inactive) | 0.968 (inactive) | 1.01 (inactive) | 0.991 (inactive) | 0.979 (inactive) | 1.06 (inactive) | 0.99 (inactive) | 0.939 (inactive)
6 | O=C(C1CCCCC1)N1CC(=O)N2CCc3ccccc3C2C1 (stereo not given) [Praziquantel] (20 µM) | 1.01 | 0.975 | 0.99 | 0.82 | 1.06 (inactive) | 0.989 (inactive) | 1.03 (inactive) | 0.947 (inactive) | 1.02 (inactive) | 1.02 (inactive) | 0.978 (inactive) | 0.992 (inactive)
7 | CC[C@@]1(O)C(=O)OCc2c1cc1n(c2=O)Cc2cc3c(CN(C)C)c(O)ccc3nc2-1 [Topotecan] (20 µM) | 1.08 | 1.03 | 0.991 | 0.99 | 1.1 (inactive) | 0.992 (inactive) | 0.998 (inactive) | 1.01 (inactive) | 0.994 (inactive) | 0.961 (inactive) | 1 (inactive) | 1.01 (inactive)
8 | Cc1cccc(CN2CCN(C(c3ccccc3)c3ccc(Cl)cc3)CC2)c1 (stereo not given) [Meclozine dihydrochloride] (20 µM) | 0.897 | 0.963 | 1.01 | 0.705 | 0.964 (inactive) | 1.04 (inactive) | 0.826 (inactive) | 1 (inactive) | 0.989 (inactive) | 0.971 (inactive) | 1.01 (inactive) | 0.93 (inactive)
9 | OC[C@@H](O)[C@@H](O)[C@H](O)[C@@H](O)CO [Sorbitol] (50 µM) | 1.06 | 0.929 | 0.967 | 1.1 | 1.03 (inactive) | 0.988 (inactive) | 0.966 (inactive) | 0.923 (inactive) | 0.869 (inactive) | 1.1 (inactive) | 1.06 (inactive) | 0.959 (inactive)
10 | CCN[C@H]1C[C@H](C)S(=O)(=O)c2sc(S(N)(=O)=O)cc21 [Dorzolamide hydrochloride] (20 µM) | 1.23 | 1.05 | 1.02 | 1.15 | 0.991 (inactive) | 0.996 (inactive) | 0.977 (inactive) | 1.06 (inactive) | 0.977 (inactive) | 0.965 (inactive) | 0.993 (inactive) | 0.992 (inactive)
11 | CN(C)C(=N)NC(=N)N [Metformin hydrochloride] (20 µM) | 0.988 | 1.02 | 0.989 | 1.26 | 0.96 (inactive) | 1 (inactive) | 1.06 (inactive) | 1.03 (inactive) | 0.96 (inactive) | 0.962 (inactive) | 1.02 (inactive) | 1.08 (inactive)
12 | NNC(=O)c1ccncc1 [Isoniazid] (20 µM) | 1.22 | 1.01 | 0.936 | 0.727 | 1.03 (inactive) | 1.05 (inactive) | 0.851 (inactive) | 1.03 (inactive) | 0.991 (inactive) | 1.01 (inactive) | 0.988 (inactive) | 0.844 (inactive)
13 | CCN(CC)CCOC(=O)C(Cc1cccc2ccccc12)CC1CCCO1 (stereo not given) [Nafronyl oxalate] (20 µM) | 0.946 | 1.01 | 0.993 | 1 | 0.982 (inactive) | 0.969 (inactive) | 1.01 (inactive) | 1.01 (inactive) | 1 (inactive) | 1.03 (inactive) | 0.996 (inactive) | 1.01 (inactive)
14 | O=C(c1ccc(F)cc1)C1CCN(CCn2c(=O)[nH]c3ccccc3c2=O)CC1 [Ketanserin tartrate hydrate] (20 µM) | 1.21 | 0.974 | 1.02 | 1.06 | 1.05 (inactive) | 1.18 (inactive) | 1.01 (inactive) | 1.03 (inactive) | 1.02 (inactive) | 0.963 (inactive) | 1.02 (inactive) | 1.02 (inactive)
15 | NC1CCN(c2nc3c(cc2F)c(=O)c(C(=O)O)cn3-c2ccc(F)cc2F)C1 (stereo not given) [Tosufloxacin hydrochloride] (20 µM) | 0.0344 | 0.0566 | 0.173 | 1.45 | 0.0712 (active) | 0.0441 (active) | 0.532 (active) | 0.811 (inactive) | 0.642 (active) | 0.192 (active) | 0.978 (inactive) | 0.615 (active)
16 | CC1(C)S[C@@H]2[C@H](NC(=O)Cc3ccccc3)C(=O)N2[C@H]1C(=O)O [Benzylpenicillin sodium] (20 µM) | 0 | 1.19 | 1.1 | 0 | 1.06 (inactive) | 0.05 (active) | 0.0412 (active) | 1.09 (inactive) | 1.04 (inactive) | 1.56 (active) | 1.03 (inactive) | 0.0471 (active)
17 | C#C[C@]1(O)CC[C@H]2[C@@H]3CCC4=C(CCC(=O)C4)[C@H]3CC[C@@]21C [Norethynodrel] (20 µM) | 0.978 | 1.04 | 1 | 1.02 | 1.03 (inactive) | 0.936 (inactive) | 1.03 (inactive) | 1.04 (inactive) | 1.03 (inactive) | 0.979 (inactive) | 1.01 (inactive) | 0.989 (inactive)
18 | COC(=O)[C@H](Cc1ccccc1)NC(=O)[C@H](CC(=O)O)NCCCc1ccc(OC)c(O)c1 [Advantame] (50 µM) | 0.941 | 0.94 | 0.999 | 0.968 | 1 (inactive) | 0.973 (inactive) | 0.899 (inactive) | 0.932 (inactive) | 1.02 (inactive) | 1.04 (inactive) | 0.996 (inactive) | 0.9 (inactive)
19 | CC(=O)Nc1c(I)c(NC(C)=O)c(I)c(C(=O)O)c1I [Diatrizoic acid dihydrate] (20 µM) | 1.28 | 1.05 | 1.01 | 0.851 | 1.03 (inactive) | 0.947 (inactive) | 1.05 (inactive) | 1.07 (inactive) | 0.983 (inactive) | 1.01 (inactive) | 0.988 (inactive) | 1.01 (inactive)
20 | CC(C(=O)O)c1ccc(N2CC=CC2)c(Cl)c1 (stereo not given) [Pirprofen] (20 µM) | 1.03 | 1.01 | 0.978 | 0.973 | 1.04 (inactive) | 0.987 (inactive) | 1.06 (inactive) | 1.04 (inactive) | 0.957 (inactive) | 0.95 (inactive) | 0.981 (inactive) | 1.15 (inactive)
21 | CN1CCC(OC(c2ccccc2)c2ccccc2)CC1 [Diphenylpyraline hydrochloride] (20 µM) | 0.998 | 0.955 | 0.989 | 1.13 | 1.05 (inactive) | 1.01 (inactive) | 0.999 (inactive) | 1.01 (inactive) | 0.995 (inactive) | 0.979 (inactive) | 0.983 (inactive) | 1.05 (inactive)
22 | CC(C)[C@H]1CC[C@H](C(=O)N[C@H](Cc2ccccc2)C(=O)O)CC1 [Nateglinide] (20 µM) | 1.11 | 1.22 | 1.02 | 0.903 | 1.01 (inactive) | 0.94 (inactive) | 1.02 (inactive) | 1.2 (inactive) | 1 (inactive) | 0.984 (inactive) | 1 (inactive) | 1.05 (inactive)
23 | CC(=O)Oc1cccc2c1C(=O)c1c(OC(C)=O)cc(C(=O)O)cc1C2=O [Diacerein] (20 µM) | 0.926 | 0.994 | 0.96 | 0.904 | 0.952 (inactive) | 1.02 (inactive) | 0.905 (inactive) | 1.08 (inactive) | 0.956 (inactive) | 1.02 (inactive) | 1 (inactive) | 0.916 (inactive)
24 | CCN(CC)C(=O)/C(C#N)=C/c1cc(O)c(O)c([N+](=O)[O-])c1 [Entacapone] (20 µM) | 0.868 | 0.974 | 1.06 | 1.07 | 1.01 (inactive) | 0.961 (inactive) | 0.929 (inactive) | 0.993 (inactive) | 1.03 (inactive) | 0.977 (inactive) | 0.995 (inactive) | 0.896 (inactive)
25 | CC(=O)OC[C@H]1O[C@@H]([S-])[C@H](OC(C)=O)[C@@H](OC(C)=O)[C@@H]1OC(C)=O.CCP(CC)CC.[Au+] [Auranofin] (20 µM) | 0.978 | 1.02 | 0.951 | 0.00158 | 0.65 (active) | 0.49 (active) | 0.05 (active) | 0.925 (inactive) | 0.89 (inactive) | 0.996 (inactive) | 0.972 (inactive) | 0.0596 (active)
